# Measurements taken from PubChem BioAssay.
# Calls of active or inactive are those of the source. Unless noted, no rule for the calls is given here.
# Assays:
# [1] = compound effects on lung adenocarcinoma cell viability – A549, calcein-AM fluorescence, 48 h, basal, profiling panel (AID 1162); details: higher = more signal; also: test concentration not given here
# [2] = compound effects on differentiated 3T3-L1 adipocyte viability – cell-based, 3T3-L1 adipocytes, calcein-AM fluorescence, 48 h, basal, profiling panel (AID 1163); details: 3T3-L1 adipocytes viability, higher = more signal; also: test concentration not given here
# [3] = compound effects on hepatocellular carcinoma cell viability – HepG2, calcein-AM fluorescence, 48 h, basal, profiling panel (AID 1164); details: higher = more signal; also: test concentration not given here
# [4] = compound effects on multiple myeloma cell viability – MM1S, calcein-AM fluorescence, 48 h, basal, profiling panel (AID 1165); details: higher = more signal;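 also: viability of MM1S multiple myeloma cells under basal unstimulated conditions; test concentration not given here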
# [5] = calcein-AM signal in unstimulated myeloma cells – cell-based, calcein-AM fluorescence, 48 h, PK04 Diversity Set, profiling panel (AID 1166); details: RPMI8226 myeloma viability, higher = more signal;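 also: cells grown under basal conditions without added stimulus; test concentration not given here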
# [6] = JC-1 mitochondrial signal, unstimulated HepG2 cells – cell-based, JC-1 fluorescence, 24 h, 100 nL compound, profiling panel (AID 1167); details: HepG2 mitochondrial potential, higher = more signal; also: test concentration not given here
# [7] = JC-1 mitochondrial signal, unstimulated adipocytes – cell-based, JC-1 fluorescence, 3T3-L1 adipocytes, 24 h, 100 nL compound, profiling panel (AID 1168); details: JC-1 mitochondrial fluorescence, higher = more signal, called active from +8 up or from −8 down; also: test concentration not given here
# [8] = JC-1 mitochondrial signal, unstimulated myeloma cells – cell-based, JC-1 fluorescence, RPMI8226, 24 h, 100 nL compound, profiling panel (AID 1169); details: JC-1 mitochondrial potential fluorescence, higher = more signal; also: test concentration not given here
# [9] = JC-1 mitochondrial signal, unstimulated MM1S myeloma – cell-based, JC-1 fluorescence, 24 h, 100 nL compound, profiling panel (AID 1170); details: MM1S mitochondrial potential, higher = more signal; also: test concentration not given here
# [10] = resazurin metabolic signal in A549 cells – cell-based, resazurin fluorescence, 24 h, PK04 Diversity Set, profiling panel (AID 1171); details: A549 viability, higher = more signal, called active from +8 up or from −8 down; also: test concentration not given here
# [11] = resazurin metabolic signal in HepG2 cells – cell-based, resazurin fluorescence, 24 h, PK04 Diversity Set, profiling panel (AID 1172); details: HepG2 viability, higher = more signal; also: test concentration not given here
# [12] = budding yeast growth changes without added modifier – OD600, strain BY4716, 24 h, basal condition, primary screen (AID 1173); details: S. cerevisiae BY4716 growth, OD600, 24 h; higher = more signal, called active from +8 up or from −8 down
# [13] = viability profiling in MM1S myeloma cells – cell-based, resazurin fluorescence, basal, 24 h, PK04 Diversity Set, profiling panel (AID 1174); details: higher = more signal, called active from +8 up or from −8 down; also: test concentration not given here
# [14] = molecular target: Dihydroorotate dehydrogenase (quinone), mitochondrial (Plasmodium falciparum (isolate 3D7)) (UniProt Q08210); assay: inhibition of P. falciparum DHODH – biochemical, C-terminal His tag, absorbance 600 nm, primary screen (AID 1175); details: PfDHODH enzyme, DCIP absorbance 600 nm; higher = more signal, called active from +8 up or from −8 down;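 also: recombinant parasite enzyme with a five histidine tag at its C terminus; test concentration not given here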
# [15] = inhibition of PAO1 biofilm formation – strain PAO1, LB-PBS medium, absorbance 600 nm, primary screen (AID 1176); also: test concentration not given here; details: P. aeruginosa PAO1 growth/biofilm, A600, 12 h; higher = more signal
# [16] = growth modulation of vineyard yeast isolate – strain RM11-1a, OD600, basal, 24 h, primary screen (AID 1177);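 also: cultures grown under basal conditions with no added stressor; test concentration not given here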; details: S. cerevisiae RM11-1a growth, OD600, 24 h; higher = more signal, called active from +8 up or from −8 down
# [17] = growth of efflux-deficient E. coli DRC39 – strain DRC39, OD650, 24 h, E. coli filamentation inducers, primary screen (AID 1178);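 also: growth measured as culture turbidity by optical density at 650 nm; test concentration not given here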; details: E. coli DRC39 acrAB, higher = more signal, called active from +8 up or from −8 down
# [18] = growth of efflux-deficient E. coli DRC39 – strain DRC39, OD650, 48 h, E. coli filamentation inducers, primary screen (AID 1179);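 also: screen aims at cell division blockers that make cells filament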; details: E. coli DRC39 delta-acrAB growth, higher = more signal, called active from +8 up or from −8 down
# [19] = viability profiling in RPMI8226 myeloma cells – cell-based, resazurin fluorescence, basal, 24 h, PK04 Diversity Set, profiling panel (AID 1180); details: higher = more signal;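 also: RPMI8826 multiple myeloma cell line at 5000 cells per well; test concentration not given here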
# [20] = molecular target: E3 ubiquitin-protein ligase XIAP (Homo sapiens) (UniProt P98170); assay: small molecules binding XIAP protein – biophysical, small-molecule microarray, fluorescence 635 nm, primary screen (AID 1181); details: higher = more signal;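 also: score merges 667 nm emission and signal to noise over triplicate slides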
# Sequence of E3 ubiquitin-protein ligase XIAP (Homo sapiens) (P98170 whole entry, looked up): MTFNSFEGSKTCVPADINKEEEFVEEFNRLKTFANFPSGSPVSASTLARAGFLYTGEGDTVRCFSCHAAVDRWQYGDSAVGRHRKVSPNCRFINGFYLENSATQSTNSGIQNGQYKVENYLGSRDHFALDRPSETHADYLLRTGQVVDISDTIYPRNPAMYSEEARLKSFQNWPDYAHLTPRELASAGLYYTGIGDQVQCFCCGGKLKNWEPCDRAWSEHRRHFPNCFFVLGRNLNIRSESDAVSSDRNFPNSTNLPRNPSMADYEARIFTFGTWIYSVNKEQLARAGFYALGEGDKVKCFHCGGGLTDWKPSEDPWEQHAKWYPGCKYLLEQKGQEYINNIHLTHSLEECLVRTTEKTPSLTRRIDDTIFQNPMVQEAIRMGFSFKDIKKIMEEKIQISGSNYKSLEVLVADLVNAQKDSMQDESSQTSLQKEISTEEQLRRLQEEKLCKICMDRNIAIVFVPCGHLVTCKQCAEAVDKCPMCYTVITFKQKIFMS
# Sequence of Dihydroorotate dehydrogenase (quinone), mitochondrial (Plasmodium falciparum (isolate 3D7)) (Q08210 whole entry, looked up): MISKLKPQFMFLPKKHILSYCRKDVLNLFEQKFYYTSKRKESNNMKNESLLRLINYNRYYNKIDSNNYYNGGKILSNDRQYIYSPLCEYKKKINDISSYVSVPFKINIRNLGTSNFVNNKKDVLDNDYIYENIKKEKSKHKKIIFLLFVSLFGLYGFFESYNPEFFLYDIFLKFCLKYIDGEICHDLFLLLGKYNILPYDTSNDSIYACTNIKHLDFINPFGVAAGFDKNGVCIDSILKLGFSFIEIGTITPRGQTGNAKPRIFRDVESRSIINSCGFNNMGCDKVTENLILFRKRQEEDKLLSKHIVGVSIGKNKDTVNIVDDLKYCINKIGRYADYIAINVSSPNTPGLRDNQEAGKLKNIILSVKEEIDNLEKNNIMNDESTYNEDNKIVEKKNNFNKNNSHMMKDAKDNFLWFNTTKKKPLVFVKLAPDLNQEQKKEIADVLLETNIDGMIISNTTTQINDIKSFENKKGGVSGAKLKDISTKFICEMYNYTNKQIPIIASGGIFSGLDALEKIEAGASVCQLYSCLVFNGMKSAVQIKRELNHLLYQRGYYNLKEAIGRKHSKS
Structure (SMILES),z-score [1],z-score [2],z-score [3],z-score [4],z-score [5],z-score [6],z-score [7],z-score [8],z-score [9],z-score [10],z-score [11],z-score [12],z-score [13],composite z-score [14],z-score [15],z-score [16],z-score [17],z-score [18],z-score [19],composite z-score [20]
CON=CC[C@@H]1C=C[C@H](OC(C)=O)[C@@H](COC(C)=O)O1,0.779,-0.221,-0.0589,-1.09,-0.0741,0.308,-0.835 (inactive),-0.589,-0.0369,-0.357 (inactive),-0.144,-0.0768 (inactive),0.0181 (inactive),-1.1 (inactive),-0.0903 (inactive),0.964 (inactive),0.736 (inactive),-1.17 (inactive),-0.143,0.502
CO[C@H]1COC(=O)[C@H](C)NC(=O)CC=C[C@@H](C)[C@H](OC)COC(=O)[C@@H](OCc2ccccc2)C=C[C@@H]1C,0.0192,0.0912,0.645,-0.144,-0.646,0.00399,-0.29 (inactive),-0.0466,0.474,0.703 (inactive),1.15,-0.479 (inactive),0.346 (inactive),0.234 (inactive),-0.838 (inactive),-0.462 (inactive),0.575 (inactive),0.2 (inactive),0.323,-0.142
CCOC(=O)[C@H](Cc1ccccc1)NC(=O)CCC1CC(OC(=O)NCc2ccc3c(c2)OCO3)CC2(CCCC(COC(=O)NCCC(C)C)O2)O1 (stereo not given in full),0.339,1.36,-1.58,-3.41,-3.9,0.162,-0.375 (inactive),-0.212,-1.32,-0.149 (inactive),-0.341,-0.426 (inactive),0.812 (inactive),0.55 (inactive),-1.17 (inactive),0.895 (inactive),0.308 (inactive),0.249 (inactive),0.75,-0.0559
CC(=O)OC[C@H]1O[C@H](CCON=C2[C@H]3CCn4c(=O)n(-c5ccccc5)c(=O)n4[C@H]3[C@H](O)[C@@H]3O[C@H]23)C=C[C@@H]1OC(C)=O,0.0488,-1.08,0.254,-0.775,-0.645,-0.58,-0.91 (inactive),0.602,-0.876,-0.862 (inactive),-0.609,0.0957 (inactive),-3.19 (inactive),0.33 (inactive),-0.95 (inactive),0.393 (inactive),0.785 (inactive),1.17 (inactive),-0.759,-0.148
C[C@@H](ON=C1[C@H]2CCn3c(=O)n(-c4ccccc4)c(=O)n3[C@H]2[C@H](O)[C@@H]2O[C@H]12)c1cn([C@@H]2COC[C@H]2O)nn1,0.0219,-0.15,0.373,-0.289,-0.292,-0.377,-1.84 (inactive),-0.0731,-0.696,0.0264 (inactive),-0.311,0.337 (inactive),-0.739 (inactive),-0.642 (inactive),0.523 (inactive),-1.01 (inactive),0.0645 (inactive),-0.317 (inactive),-0.715,-0.189
CCOC(=O)[C@H](CC(C)C)NC(=O)CCC1CC(OC(=O)NCc2ccc3c(c2)OCO3)CC2(CCCC(COC(=O)NCC(c3ccccc3)c3ccccc3)O2)O1 (stereo not given in full),-0.338,-0.335,-0.312,-3.41,0.592,-0.106,0.604 (inactive),-0.828,0.0369,0.577 (inactive),0.842,0.724 (inactive),0.56 (inactive),0.125 (inactive),-0.306 (inactive),0.786 (inactive),0.304 (inactive),0.321 (inactive),0.509,-0.17
CCOC(=O)[C@H](CC(C)C)NC(=O)CCC1CC(OC(=O)NCc2cccc3ccccc23)CC2(CCCC(COC(=O)NCCc3ccc(Cl)cc3)O2)O1 (stereo not given in full),-0.539,-0.23,-0.0607,-3.16,0.403,0.326,1.03 (inactive),-0.436,-1.86,0.384 (inactive),0.568,-1.89 (inactive),1.15 (inactive),-1.16 (inactive),0.262 (inactive),-1.2 (inactive),0.389 (inactive),-0.214 (inactive),1.3,-0.0559
COC(=O)CC=C[C@@H](C)[C@@H](C=NOC(C)CN1CCCc2nc(C)c(C)cc21)OC (stereo not given in full),0.756,-0.274,0.125,0.0457,0.142,-0.16,0.111 (inactive),-0.194,-0.259,-0.399 (inactive),-0.412,0.0692 (inactive),0.141 (inactive),-0.781 (inactive),-0.537 (inactive),-0.151 (inactive),-0.222 (inactive),-0.0403 (inactive),-1.26,0.137
C#CCCCON=C1[C@H]2CCn3c(=O)n(C)c(=O)n3[C@H]2[C@H](O)[C@@H]2O[C@H]12,0.0083,-0.421,0.716,-0.85,-0.801,0.398,0.206 (inactive),-0.253,0.00711,-0.576 (inactive),-1.33,-0.492 (inactive),-1.59 (inactive),-0.511 (inactive),-0.568 (inactive),0.956 (inactive),0.0518 (inactive),0.385 (inactive),-1.93,-0.391
